# Data taken from the supplement of paper PMC11732987, “Enantioselective OTUD7B fragment discovery through chemoproteomics screening and high-throughput optimisation” (Communications Chemistry, 2025).
# A number with no mark means an inactive call.
# Tests used:
# Experiment in all cases: log2 ratio of Biotin-Ahx-Ub-VS probe labelling (fragment/DMSO); higher = less target engagement (more negative = stronger competition), active = hit call of the paper (q ≤ 0.05, log2 ratio ≤ -1)
# Conditions in all cases: compound concentration: 200 uM; treatment time: 3 h
# OTUD6B = molecular target: T1, OTUD6B (UniProt Q8N6M0)
# T1 sequence (whole entry): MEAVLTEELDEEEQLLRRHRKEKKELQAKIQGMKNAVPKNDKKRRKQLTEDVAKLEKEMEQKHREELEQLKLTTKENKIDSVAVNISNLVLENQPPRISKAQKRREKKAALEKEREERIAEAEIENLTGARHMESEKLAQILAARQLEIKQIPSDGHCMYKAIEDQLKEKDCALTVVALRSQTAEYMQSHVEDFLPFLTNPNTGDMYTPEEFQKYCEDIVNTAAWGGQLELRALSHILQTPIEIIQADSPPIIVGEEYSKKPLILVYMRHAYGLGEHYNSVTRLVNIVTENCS
# In short: (§1)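 Fragment (200 µM) or vehicle was incubated for 3 h with triplicate HEK293T lysate samples of 495 µg, which were then treated with Biotin-Ahx-Ub-VS at 0.5 µM final for 1 h. Labelled DUBs were enriched on NeutrAvidin, digested with LysC and trypsin, and analysed by diaPASEF LC-MS/MS. Values are average log2 fragment/vehicle ratios from an unpaired t-test on global-median-normalised Spectronaut label-free quantities, using proteins with ≥2 unique peptides.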
# OTUD7B = molecular target: T2, OTUD7B (UniProt Q6GQQ9)
# T2 sequence (whole entry): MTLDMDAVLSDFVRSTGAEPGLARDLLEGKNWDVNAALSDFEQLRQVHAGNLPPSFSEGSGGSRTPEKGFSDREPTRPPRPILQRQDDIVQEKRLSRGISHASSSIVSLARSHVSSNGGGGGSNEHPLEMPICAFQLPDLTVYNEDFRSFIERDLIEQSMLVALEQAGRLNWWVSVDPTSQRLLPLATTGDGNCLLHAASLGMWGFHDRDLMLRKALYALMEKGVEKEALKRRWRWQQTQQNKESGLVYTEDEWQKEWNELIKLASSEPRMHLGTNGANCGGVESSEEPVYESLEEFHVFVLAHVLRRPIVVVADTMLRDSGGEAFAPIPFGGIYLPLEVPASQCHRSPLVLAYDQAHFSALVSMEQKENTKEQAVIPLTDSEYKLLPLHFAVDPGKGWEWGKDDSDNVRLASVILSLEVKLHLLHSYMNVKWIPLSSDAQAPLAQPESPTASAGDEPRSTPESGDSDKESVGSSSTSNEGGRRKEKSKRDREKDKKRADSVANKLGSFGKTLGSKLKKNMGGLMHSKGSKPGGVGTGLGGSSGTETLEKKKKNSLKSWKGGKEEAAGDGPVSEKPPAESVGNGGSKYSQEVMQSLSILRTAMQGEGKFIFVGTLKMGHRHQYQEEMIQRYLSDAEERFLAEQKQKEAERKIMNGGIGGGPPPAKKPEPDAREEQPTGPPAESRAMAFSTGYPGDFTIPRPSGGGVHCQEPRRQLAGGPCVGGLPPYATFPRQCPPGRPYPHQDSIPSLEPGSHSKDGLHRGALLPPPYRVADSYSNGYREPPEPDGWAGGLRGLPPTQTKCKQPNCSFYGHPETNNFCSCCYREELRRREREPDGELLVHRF
# In short: as §1
# PRPF8 = PRPF8 (UniProt Q6P2Q9)
# In short: as §1
# PSMD7 = molecular target: T3, PSMD7 (UniProt P51665)
# T3 sequence (whole entry): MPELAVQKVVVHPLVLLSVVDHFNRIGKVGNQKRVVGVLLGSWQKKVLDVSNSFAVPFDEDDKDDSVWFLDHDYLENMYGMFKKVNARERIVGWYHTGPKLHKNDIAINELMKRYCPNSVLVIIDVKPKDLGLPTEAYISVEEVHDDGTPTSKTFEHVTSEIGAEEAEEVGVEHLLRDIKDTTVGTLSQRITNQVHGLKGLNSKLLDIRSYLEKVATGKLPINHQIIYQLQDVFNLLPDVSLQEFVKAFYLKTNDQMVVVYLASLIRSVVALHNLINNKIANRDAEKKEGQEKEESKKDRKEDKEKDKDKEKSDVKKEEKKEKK
# In short: as §1
# UCHL1 = UCHL1 (UniProt P09936)
# In short: as §1
# UCHL3 = molecular target: T4, UCHL3 (UniProt P15374)
# T4 sequence (whole entry): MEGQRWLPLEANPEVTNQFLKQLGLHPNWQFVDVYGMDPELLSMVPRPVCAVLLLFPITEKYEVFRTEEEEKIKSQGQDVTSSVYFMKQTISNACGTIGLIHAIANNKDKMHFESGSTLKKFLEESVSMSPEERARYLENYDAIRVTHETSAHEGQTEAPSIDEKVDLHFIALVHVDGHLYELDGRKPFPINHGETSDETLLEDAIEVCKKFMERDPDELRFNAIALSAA
# In short: as §1
# UCHL5 = molecular target: T5, UCHL5 (UniProt Q9Y5K5)
# T5 sequence (whole entry): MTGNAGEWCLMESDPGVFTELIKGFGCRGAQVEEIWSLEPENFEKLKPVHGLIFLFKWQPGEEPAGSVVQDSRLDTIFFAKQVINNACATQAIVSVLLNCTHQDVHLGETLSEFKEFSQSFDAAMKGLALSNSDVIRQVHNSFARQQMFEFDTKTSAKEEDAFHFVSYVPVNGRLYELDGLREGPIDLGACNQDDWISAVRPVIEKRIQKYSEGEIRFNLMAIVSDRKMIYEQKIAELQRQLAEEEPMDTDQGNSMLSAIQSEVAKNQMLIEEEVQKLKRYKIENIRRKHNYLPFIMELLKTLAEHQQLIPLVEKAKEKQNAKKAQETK
# In short: as §1
# USP10 = USP10 (UniProt Q14694)
# In short: as §1
# USP15 = molecular target: T6, USP15 (UniProt Q9Y4E8)
# T6 sequence (whole entry): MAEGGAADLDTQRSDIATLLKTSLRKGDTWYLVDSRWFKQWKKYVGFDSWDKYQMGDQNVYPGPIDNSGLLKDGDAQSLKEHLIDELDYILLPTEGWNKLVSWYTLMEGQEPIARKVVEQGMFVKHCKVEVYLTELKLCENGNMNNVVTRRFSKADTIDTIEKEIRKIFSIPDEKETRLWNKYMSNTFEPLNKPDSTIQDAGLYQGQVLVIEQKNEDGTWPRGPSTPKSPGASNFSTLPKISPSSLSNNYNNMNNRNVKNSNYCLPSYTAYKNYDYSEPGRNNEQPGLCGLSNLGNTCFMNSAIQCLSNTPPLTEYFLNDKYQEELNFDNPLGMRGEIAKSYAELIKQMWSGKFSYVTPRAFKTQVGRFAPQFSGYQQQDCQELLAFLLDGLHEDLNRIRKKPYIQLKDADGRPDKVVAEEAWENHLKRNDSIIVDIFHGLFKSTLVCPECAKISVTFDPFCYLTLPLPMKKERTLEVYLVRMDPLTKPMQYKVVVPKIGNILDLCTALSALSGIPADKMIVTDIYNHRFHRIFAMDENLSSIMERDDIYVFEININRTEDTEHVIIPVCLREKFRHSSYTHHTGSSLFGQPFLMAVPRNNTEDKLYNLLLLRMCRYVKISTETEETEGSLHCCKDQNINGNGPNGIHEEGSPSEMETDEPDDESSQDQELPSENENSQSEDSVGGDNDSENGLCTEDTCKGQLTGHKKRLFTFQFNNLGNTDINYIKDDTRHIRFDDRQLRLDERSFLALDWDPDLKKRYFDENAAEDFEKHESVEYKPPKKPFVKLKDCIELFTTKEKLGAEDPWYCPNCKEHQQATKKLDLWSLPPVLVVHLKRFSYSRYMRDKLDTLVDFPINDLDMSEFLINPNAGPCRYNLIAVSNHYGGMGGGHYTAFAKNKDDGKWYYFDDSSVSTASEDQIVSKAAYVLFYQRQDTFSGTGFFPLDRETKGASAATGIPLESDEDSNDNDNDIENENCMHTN
# In short: as §1
# USP16 = USP16 (UniProt Q9Y5T5)
# In short: as §1
# USP10, sequence (Q14694 whole entry): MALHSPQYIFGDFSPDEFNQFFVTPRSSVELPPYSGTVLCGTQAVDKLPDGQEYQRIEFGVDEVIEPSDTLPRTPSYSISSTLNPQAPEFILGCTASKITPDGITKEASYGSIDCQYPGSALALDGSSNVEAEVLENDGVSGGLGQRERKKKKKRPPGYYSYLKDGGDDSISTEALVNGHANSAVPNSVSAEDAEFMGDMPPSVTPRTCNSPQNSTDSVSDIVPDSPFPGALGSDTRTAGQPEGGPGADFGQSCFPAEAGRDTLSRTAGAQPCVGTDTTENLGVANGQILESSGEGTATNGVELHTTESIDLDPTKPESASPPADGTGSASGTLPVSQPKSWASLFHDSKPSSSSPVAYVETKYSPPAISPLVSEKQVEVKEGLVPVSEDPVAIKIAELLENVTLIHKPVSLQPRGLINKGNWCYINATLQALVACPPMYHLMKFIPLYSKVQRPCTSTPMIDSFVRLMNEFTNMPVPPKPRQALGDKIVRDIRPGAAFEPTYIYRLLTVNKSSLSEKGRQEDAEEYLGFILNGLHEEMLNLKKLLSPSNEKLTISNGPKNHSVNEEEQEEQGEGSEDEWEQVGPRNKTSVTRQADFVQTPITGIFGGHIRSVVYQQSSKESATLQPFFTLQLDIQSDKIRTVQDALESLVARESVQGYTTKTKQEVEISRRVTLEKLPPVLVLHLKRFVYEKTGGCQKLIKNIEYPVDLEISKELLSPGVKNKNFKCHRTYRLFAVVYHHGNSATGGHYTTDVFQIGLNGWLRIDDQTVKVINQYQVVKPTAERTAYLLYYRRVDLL
# UCHL1, sequence (P09936 whole entry, looked up): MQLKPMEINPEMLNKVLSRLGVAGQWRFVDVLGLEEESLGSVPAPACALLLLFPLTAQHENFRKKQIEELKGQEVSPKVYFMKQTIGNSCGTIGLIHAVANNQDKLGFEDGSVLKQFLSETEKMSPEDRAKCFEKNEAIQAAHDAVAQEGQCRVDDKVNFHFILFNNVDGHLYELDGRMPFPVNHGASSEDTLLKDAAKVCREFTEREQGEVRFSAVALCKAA
# USP16, sequence (Q9Y5T5 whole entry, looked up): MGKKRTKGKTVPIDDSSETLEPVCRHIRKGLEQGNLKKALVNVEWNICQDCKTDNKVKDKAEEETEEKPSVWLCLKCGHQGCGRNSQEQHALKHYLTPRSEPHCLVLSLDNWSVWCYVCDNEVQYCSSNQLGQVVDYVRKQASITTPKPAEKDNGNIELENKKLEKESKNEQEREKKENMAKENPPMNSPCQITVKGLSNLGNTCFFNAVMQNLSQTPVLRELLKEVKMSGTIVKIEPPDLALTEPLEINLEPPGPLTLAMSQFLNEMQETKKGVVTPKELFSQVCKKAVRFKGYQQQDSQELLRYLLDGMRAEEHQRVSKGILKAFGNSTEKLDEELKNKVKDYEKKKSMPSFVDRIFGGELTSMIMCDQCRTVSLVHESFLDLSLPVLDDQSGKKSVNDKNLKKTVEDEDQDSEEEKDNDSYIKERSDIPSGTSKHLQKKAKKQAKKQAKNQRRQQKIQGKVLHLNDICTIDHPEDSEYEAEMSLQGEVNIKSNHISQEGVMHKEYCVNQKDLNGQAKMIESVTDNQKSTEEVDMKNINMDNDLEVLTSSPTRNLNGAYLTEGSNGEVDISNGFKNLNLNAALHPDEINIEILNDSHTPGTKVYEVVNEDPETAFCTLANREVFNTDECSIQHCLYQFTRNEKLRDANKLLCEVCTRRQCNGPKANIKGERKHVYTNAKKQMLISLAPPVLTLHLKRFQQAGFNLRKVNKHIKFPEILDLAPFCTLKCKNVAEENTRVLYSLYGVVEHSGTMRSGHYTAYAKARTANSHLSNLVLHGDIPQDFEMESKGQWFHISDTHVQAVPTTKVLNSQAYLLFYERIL
structure (smiles),measurement,setting,value
O=C(CCl)N1CCCCCC1c1ncon1 (stereo not given),log2 ratio of Biotin-Ahx-Ub-VS probe labelling,OTUD6B,-0.149
same,log2 ratio of Biotin-Ahx-Ub-VS probe labelling,OTUD7B,-0.512
same,log2 ratio of Biotin-Ahx-Ub-VS probe labelling,PRPF8,-0.173
same,log2 ratio of Biotin-Ahx-Ub-VS probe labelling,PSMD7,-0.174
same,log2 ratio of Biotin-Ahx-Ub-VS probe labelling,UCHL1,-1.82 (active)
same,log2 ratio of Biotin-Ahx-Ub-VS probe labelling,UCHL3,0.279
same,log2 ratio of Biotin-Ahx-Ub-VS probe labelling,UCHL5,-0.229
same,log2 ratio of Biotin-Ahx-Ub-VS probe labelling,USP10,-0.0372
same,log2 ratio of Biotin-Ahx-Ub-VS probe labelling,USP15,-0.142
same,log2 ratio of Biotin-Ahx-Ub-VS probe labelling,USP16,-0.0478
